Test results taken from PubChem BioAssay.
Records with an inconclusive call do not appear. Active and inactive are the calls of the source.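 How the source made its calls, unless noted: active means normalized viability below 100% at a tested concentration; inactive means the rest.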

Experiments:
[1] = growth inhibition of DIPG glioma cells, dose response, cell-based, SU-DIPG-XVII, MIPE5.0, CellTiter-Glo, qHTS (AID 1347060; cut-off not given, nearly all actives have AC50 up to about 26 µM;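 further: cells exposed to compound for 48 hours before viability readout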); conditions: SU-DIPG-XVII viability, CellTiter-Glo ATP luminescence
[2] = growth inhibition of DIPG glioma cells, dose response, cell-based, SU-DIPG-XIII, MIPE4.0, CellTiter-Glo, qHTS (AID 1347061; cut-off not given, nearly all actives have AC50 up to about 37 µM;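 further: cells exposed to compound for 48 hours before readout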); conditions: SU-DIPG-XIII viability, CellTiter-Glo ATP luminescence
[3] = growth inhibition of DIPG glioma cells, dose response, cell-based, JHH-DIPG-1, MIPE4.0, CellTiter-Glo, qHTS (AID 1347062; cut-off not given, nearly all actives have AC50 up to about 27 µM;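 further: cells exposed to compound for two days before readout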); conditions: JHH-DIPG-1 viability, CellTiter-Glo ATP luminescence
[4] = growth inhibition of DIPG glioma cells, dose response, cell-based, SU-DIPG-IV, MIPE4.0, CellTiter-Glo, qHTS (AID 1347063; cut-off not given, nearly all actives have AC50 up to about 30 µM;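 further: compound exposure lasted 48 hours before the viability readout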); conditions: SU-DIPG-IV viability, CellTiter-Glo ATP luminescence
[5] = growth inhibition of DIPG glioma cells, dose response, cell-based, SU-DIPG-XIII, MIPE5.0, CellTiter-Glo, qHTS (AID 1347064; cut-off not given, nearly all actives have AC50 up to about 23 µM;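 further: cells exposed to compound for 48 hours before the viability read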); conditions: SU-DIPG-XIII viability, CellTiter-Glo ATP luminescence
[6] = viability loss in pontine glioma line – cell-based, SU-DIPG-XXV, MIPE5.0, CellTiter-Glo, qHTS, dose response (AID 1347065; cut-off not given, nearly all actives have AC50 up to about 26 µM;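 further: cells exposed to compound for 48 hours before ATP readout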); conditions: CellTiter-Glo ATP luminescence
[7] = SU-DIPG-VI glioma cell viability, MIPE4.0 library, CellTiter-Glo luminescence, qHTS (AID 1347066; cut-off not given, nearly all actives have AC50 up to about 30 µM;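 further: cells exposed to compound for 48 hours before readout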); conditions: CellTiter-Glo ATP luminescence
[8] = JHH-DIPG-1 glioma cell viability, MIPE5.0 library, CellTiter-Glo luminescence, qHTS (AID 1347067; cut-off not given, nearly all actives have AC50 up to about 26 µM;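 further: cells exposed to compound for 48 hours before readout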); conditions: JHH-DIPG-1 glioma viability, CellTiter-Glo ATP luminescence
[9] = SU-DIPG-XXV glioma cell viability, MIPE5.0 library, qHTS (AID 1347068; cut-off not given, nearly all actives have IC50 up to about 30 µM)
[10] = LFS_MB_P medulloblastoma growth inhibition, cell-based, chromothripsis tumors, cisplatin or BGB combos (AID 1671449; in the data active means inhibition above about 80%;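 further: cells exposed for 96 hours; 0% = vehicle DMSO and 100% = killing by high DMSO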); conditions: LFS_MB_P medulloblastoma cells
[11] = HDN33 neuroblastoma growth inhibition, cell-based, chromothripsis tumors, cisplatin or BGB combos (AID 1671450; in the data active means inhibition above about 80%;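 further: cells exposed to compound for four days; 0% = vehicle DMSO and 100% = cell killing by high DMSO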); conditions: HDN33 neuroblastoma cells, stronger effect = higher value
[12] = ICB984 medulloblastoma cell growth inhibition, synergistic combos for chromothripsis tumors, cisplatin or BGB combos (AID 1671451; call rule not given here;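 further: cells exposed for 96 hours before readout; 0% = vehicle DMSO and 100% = killing by high DMSO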); conditions: ICB984 medulloblastoma cells, drug combinations, stronger effect = higher value
[13] = HTB85 osteosarcoma cell growth inhibition, synergistic combos for chromothripsis tumors, BGB or cisplatin IC20 combos (AID 1671453; in the data active means inhibition above about 80%;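 further: cells exposed for 96 hours before readout; 0% = vehicle DMSO and 100% = high DMSO killing control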); conditions: HTB85 osteosarcoma cells, drug combinations, stronger effect = higher value
[14] = MDA-MB-436 breast carcinoma cell growth inhibition, synergistic combos for chromothripsis tumors, BGB or cisplatin combos (AID 1671458; call rule not given here;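 further: cells exposed for 96 hours; 0% = vehicle DMSO and 100% = killing by high DMSO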); conditions: MDA-MB-436 breast carcinoma growth inhibition, drug combinations, stronger effect = higher value
[15] = growth inhibition of BT084 medulloblastoma cells, cell-based, ICGC_MB145, cisplatin and BGB IC40 combos (AID 1671461; in the data active means inhibition above about 80%;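 further: cells exposed to drugs for 96 hours; 0% = vehicle DMSO and 100% = high DMSO full killing control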); conditions: drug combinations, stronger effect = higher value
[16] = growth inhibition of RCMB18 medulloblastoma cells, cell-based, cisplatin and BGB IC40 combos (AID 1671462; in the data active means inhibition above about 80%;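 further: cells exposed to compound for four days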); conditions: stronger effect = higher value
[17] = sensitizers of A549 cells to miR-34 induction, primary screen, imaging, A549 dox-inducible miR-34, nuclei and caspase counts (AID 1347080;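 active means compounds whose cell count with miR-34 switched on is under 0.7 times the count with it off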); conditions: A549 miR-34 inducible, Hoechst nuclei count, 48 h
[18] = modifiers of HSF1 nuclear foci, imaging, Selleck Cancer Library (AID 1347162; in the data active means plate-normalised HSF1 focus index below about 0.46); conditions: human cells, at 10 µM; SSMD: measured here: HSF1 foci SSMD mean; cell count: measured here: cell number; plate-normalised HSF1 focus index: stronger effect = lower value
[19] = survival rescue of mitochondrial mutant cells in low glucose, primary screen, MELAS cybrids, Rieske KO mouse fibroblasts, CellTiter-Glo (AID 1508586;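 active means mean z-score across replicates of 1.96 or higher in either the MELAS or the Rieske mutant cell line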;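 further: z relative to plate mean and SD of compound and empty wells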)
[20] = ovarian cancer cell viability with rucaparib, profiling panel, oncology-focused library, rucaparib conditional (AID 1508598); conditions: patient-derived ovarian cancer cells, CellTiter-Glo viability, 144 h, stronger effect = lower value

O=C(/C=C/c1ccc(CN(CCO)CCc2c[nH]c3ccccc23)cc1)NO
AC50 [1]: 0.525 µM (active) | AC50 [2]: 1.18 µM (active) | AC50 [3]: 0.235 µM (active) | AC50 [4]: 0.935 µM (active) | AC50 [5]: 0.332 µM (active) | AC50 [6]: 0.295 µM (active) | AC50 [7]: 0.235 µM (active) | AC50 [8]: 0.417 µM (active) | outcome [9]: inactive | inhibition ([10]; at 0.5 µM, stronger effect = higher value): -16.3% (inactive) | inhibition ([10]; measured here: combination with BGB IC20, at 0.005 µM): -29.5% | inhibition ([10]; measured here: combination with BGB IC40, at 0.005 µM): -69.2% | inhibition ([10]; measured here: combination with BGB IC40, at 0.05 µM): -42.5% | inhibition ([10]; measured here: combination with cisplatin, at 0.5 µM, stronger effect = higher value): -26.1% | inhibition ([10]; measured here: combination with cisplatin, at 5 µM, stronger effect = higher value): 114% | inhibition ([11]; BGB combo, at 5 µM): 99.9% | inhibition ([11]; at 0.5 µM): 99.3% (active) | inhibition ([11]; cisplatin combo, at 5 µM): 99.9% | inhibition ([11]; measured here: with BGB IC20 combination, at 0.5 µM): 98.5% | inhibition ([11]; measured here: with cisplatin IC20 combination, at 0.5 µM): 99.7% | inhibition ([11]; single agent, at 5 µM): 99.9% | inhibition ([12]; BGB IC20 combo, at 0.005 µM): 71.4% | inhibition ([12]; BGB IC40 combo, at 0.005 µM): 89.6% | inhibition ([12]; BGB IC40 combo, at 0.05 µM): 100% | inhibition ([12]; at 0.5 µM): -29.4% (inactive) | inhibition ([12]; cisplatin combo, at 0.05 µM): 101% | inhibition ([12]; cisplatin combo, at 0.5 µM): -36.3% | inhibition ([12]; cisplatin combo, at 5 µM): -4.27% | inhibition ([12]; measured here: 5 uM single agent, at 5 µM): 13.8% | inhibition ([13]; at 0.5 µM): 99.3% (active) | inhibition ([13]; measured here: with BGB IC20, at 0.5 µM): 98.7% | inhibition ([13]; measured here: with BGB IC20, at 5 µM): 99.9% | inhibition ([13]; measured here: with cisplatin IC20, at 0.5 µM): 99.9% | inhibition ([13]; measured here: with cisplatin IC20, at 5 µM): 99.9% | inhibition ([13]; single agent, at 5 µM): 99.9% | inhibition ([14]; at 0.5 µM): 63.3% (inactive) | inhibition ([14]; measured here: BGB combination, at 0.5 µM): 55.8% | inhibition ([14]; measured here: BGB combination, at 5 µM): 59.7% | inhibition ([14]; measured here: cisplatin combination, at 0.5 µM): 60.4% | inhibition ([14]; measured here: cisplatin combination, at 5 µM): 75.3% | inhibition ([15]; at 0.5 µM): 98.5% (active) | inhibition ([15]; cisplatin combination, at 0.5 µM): 101% | inhibition ([15]; cisplatin combination, at 5 µM): 104% | inhibition ([15]; measured here: BGB IC40 combination 0.05 uM, at 0.05 µM): 38.4% | inhibition ([15]; single agent, at 5 µM): 108% | inhibition ([16]; at 0.5 µM): 82% (active) | inhibition ([16]; cisplatin combo, at 5 µM): 98.9% | inhibition ([16]; measured here: BGB IC40 combination, at 0.05 µM): 6.39% | inhibition ([16]; measured here: combination with cisplatin, at 0.5 µM): 90.4% | inhibition ([16]; single agent, at 5 µM): 96.9%

CCNC(=O)c1cc2c(-c3cc(OCCN4CCCC4)c(Cl)cc3Cl)nc(N)nc2s1
AC50 [1]: 1.02 µM (active) | AC50 [2]: 6.62 µM (active) | AC50 [3]: 0.935 µM (active) | AC50 [4]: 2.35 µM (active) | AC50 [5]: 2.29 µM (active) | AC50 [6]: 1.62 µM (active) | AC50 [8]: 1.82 µM (active)

CC(=O)Nc1cccc(-n2c(=O)n(C3CC3)c(=O)c3c(Nc4ccc(I)cc4F)n(C)c(=O)c(C)c32)c1
AC50 [1]: 0.0833 µM (active) | AC50 [2]: 0.235 µM (active) | AC50 [3]: 0.209 µM (active) | AC50 [4]: 3.32 µM (active) | AC50 [5]: 0.0833 µM (active) | AC50 [6]: 0.105 µM (active) | outcome [7]: inactive | AC50 [8]: 0.0417 µM (active) | fold change ([17]; stronger effect = lower value, cell number ratio, induced over uninduced): 1.15 (inactive) | fold change ([17]; measured here: relative caspase fold change +Dox/-Dox): 0.672 | cell count ([17]; measured here: total cells with miR-34 induction, stronger effect = lower value): 4330 | cell count ([17]; measured here: total cells without miR-34 induction): 3760 | SSMD [18]: 3.07 | cell count [18]: 6560 | plate-normalised HSF1 focus index [18]: 1.16 (inactive) | z-score ([19]; MELAS cybrid survival, CellTiter-Glo 48 h, stronger effect = higher value): -0.421 (inactive) | z-score ([19]; Rieske KO mouse fibroblast survival, CellTiter-Glo 72 h): -0.112 | viability ([20]; at 0.000305 µM, OCI-C5x cells, with rucaparib 10 µM, 100% = cells with rucaparib alone): 123% (inactive) | viability ([20]; at 0.000305 µM, OCI-C5x cells, without rucaparib): 120% (inactive) | viability ([20]; at 0.000305 µM, OCI-P5x cells, with rucaparib 20 µM, 100% = cells with rucaparib alone): 109% (inactive) | viability ([20]; at 0.000305 µM, OCI-P5x cells, without rucaparib): 102% (inactive) | viability ([20]; at 0.00122 µM, OCI-C5x cells, with rucaparib 10 µM, 100% = cells with rucaparib alone): 102% (inactive) | viability ([20]; at 0.00122 µM, OCI-C5x cells, without rucaparib): 122% (inactive) | viability ([20]; at 0.00122 µM, OCI-P5x cells, with rucaparib 20 µM, 100% = cells with rucaparib alone): 89.6% (active) | viability ([20]; at 0.00122 µM, OCI-P5x cells, without rucaparib): 89.5% (active) | viability ([20]; at 0.00488 µM, OCI-C5x cells, with rucaparib 10 µM, 100% = cells with rucaparib alone): 105% (inactive) | viability ([20]; at 0.00488 µM, OCI-C5x cells, without rucaparib): 113% (inactive) | viability ([20]; at 0.00488 µM, OCI-P5x cells, with rucaparib 20 µM, 100% = cells with rucaparib alone): 75% (active) | viability ([20]; at 0.00488 µM, OCI-P5x cells, without rucaparib): 74.2% (active) | viability ([20]; at 0.0195 µM, OCI-C5x cells, with rucaparib 10 µM, 100% = cells with rucaparib alone): 111% (inactive) | viability ([20]; at 0.0195 µM, OCI-C5x cells, without rucaparib): 109% (inactive) | viability ([20]; at 0.0195 µM, OCI-P5x cells, with rucaparib 20 µM, 100% = cells with rucaparib alone): 72.4% (active) | viability ([20]; at 0.0195 µM, OCI-P5x cells, without rucaparib): 76.7% (active) | viability ([20]; at 0.0781 µM, OCI-C5x cells, with rucaparib 10 µM, 100% = cells with rucaparib alone): 88% (active) | viability ([20]; at 0.0781 µM, OCI-C5x cells, without rucaparib): 88.8% (active) | viability ([20]; at 0.0781 µM, OCI-P5x cells, with rucaparib 20 µM, 100% = cells with rucaparib alone): 51.6% (active) | viability ([20]; at 0.0781 µM, OCI-P5x cells, without rucaparib): 55% (active) | viability ([20]; at 0.313 µM, OCI-C5x cells, with rucaparib 10 µM, 100% = cells with rucaparib alone): 73.7% (active) | viability ([20]; at 0.313 µM, OCI-C5x cells, without rucaparib): 82.7% (active) | viability ([20]; at 0.313 µM, OCI-P5x cells, with rucaparib 20 µM, 100% = cells with rucaparib alone): 44.7% (active) | viability ([20]; at 0.313 µM, OCI-P5x cells, without rucaparib): 53.7% (active) | viability ([20]; at 1.25 µM, OCI-C5x cells, with rucaparib 10 µM, 100% = cells with rucaparib alone): 45.5% (active) | viability ([20]; at 1.25 µM, OCI-C5x cells, without rucaparib): 78.2% (active) | viability ([20]; at 1.25 µM, OCI-P5x cells, with rucaparib 20 µM, 100% = cells with rucaparib alone): 36.4% (active) | viability ([20]; at 1.25 µM, OCI-P5x cells, without rucaparib): 37.4% (active) | viability ([20]; at 5 µM, OCI-C5x cells, with rucaparib 10 µM, 100% = cells with rucaparib alone): 41.3% (active) | viability ([20]; at 5 µM, OCI-C5x cells, without rucaparib): 52.7% (active) | viability ([20]; at 5 µM, OCI-P5x cells, with rucaparib 20 µM, 100% = cells with rucaparib alone): 30.4% (active) | viability ([20]; at 5 µM, OCI-P5x cells, without rucaparib): 34.2% (active)
